Screening data as filed in PubChem.
STK33 kin inh – STK33 kinase inhibitors, primary screen, biochemical, luminescence, ADP-Glo, MBP substrate; hit rate 0.44% among 27,000; inhibition, % at 12.5 µM; Serine/threonine-protein kinase 33 (Homo sapiens), Q9BYT3; AID 2322, 2010; in the data active = inhibition above about 20%; inconclusive = no clear call, values can overlap the other calls
Target sequence (Q9BYT3 whole entry, looked up): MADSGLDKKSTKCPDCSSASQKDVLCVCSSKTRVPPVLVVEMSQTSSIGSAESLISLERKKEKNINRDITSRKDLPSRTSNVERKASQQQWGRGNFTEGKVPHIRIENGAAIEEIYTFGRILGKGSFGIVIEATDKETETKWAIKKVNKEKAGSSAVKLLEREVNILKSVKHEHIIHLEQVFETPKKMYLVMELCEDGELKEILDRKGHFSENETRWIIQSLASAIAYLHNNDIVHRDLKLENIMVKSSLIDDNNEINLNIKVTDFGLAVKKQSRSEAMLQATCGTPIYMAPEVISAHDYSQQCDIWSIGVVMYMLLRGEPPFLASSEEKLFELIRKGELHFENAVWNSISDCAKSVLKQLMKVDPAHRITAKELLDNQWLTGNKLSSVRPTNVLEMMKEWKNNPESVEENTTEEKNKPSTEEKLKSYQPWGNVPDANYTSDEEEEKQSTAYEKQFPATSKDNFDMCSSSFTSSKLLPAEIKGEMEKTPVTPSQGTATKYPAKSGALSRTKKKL
MITF inh – inhibitors of MITF, primary screen, MITF inhibitor project, cell-based, luminescence; TRPM1 promoter luciferase, 24 h; hit rate 0.28% among 37,000; inhibition, % (concentration not given with the values); AID 2240, 2010; in the data active = inhibition above about 85%; inconclusive = no clear call, values can overlap the other calls; inactive = below about 68%;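 also: human melanocyte line stably carrying TRPM1 promoter luciferase reporter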
mut p53 react – mutant p53 pathway re-activators, primary screen, cell-based, SW480, luciferase, single point, HTS | SW480 PUMA-promoter luciferase, p53 mutant reactivation | activation, % at 9.98 µM | hit rate 1.5% among 28,000; in the data active = activation above about 52%; inconclusive = no clear call, values can overlap the other calls
NOMO-1 viab – NOMO-1 AML cell viability reduction, primary screen, STK33 inhibitor project, CellTiter-Glo luminescence. NOMO-1 AML viability, 72 h. inhibition, % (test concentration not listed). hit rate 7.5% among 37,000. AID 2330, 2010; in the data active = inhibition above about 80%; inconclusive = no clear call, values can overlap the other calls
Numbers without * were called inactive; ? = inconclusive; . = no result shown; ! = a repeat was not active. Only a selection was taken, and hits are over-represented in it overall.

SMILES	STK33 kin inh	MITF inh	mut p53 react	NOMO-1 viab
COc1ccc(C(=O)C(C)Oc2ccc(NC(=O)c3cccc(OC)c3)cc2)cc1 (configuration not stated)	7	45	-40	125*
Cc1cc2nnc(SCC(=O)c3cc(C)n(Cc4ccccc4)c3C)n2c2ccccc12	.	-12	.	131*
CC1(C)CC[C@]2(C(=O)O[C@@H]3O[C@H](CO)[C@@H](O)[C@H](O)[C@H]3O)CC[C@]3(C)C(=CCC4[C@@]5(C)C[C@H](O)[C@H](O[C@@H]6O[C@H](C(=O)O)[C@@H](O)[C@H](O)[C@H]6O)[C@@](C)(CO)C5CC[C@]43C)C2C1 (some centres not stated)	-2	2	10	0
C[C@H]1CN([C@@H](C)CO)C(=O)c2cc(NC(=O)Nc3ccc(C(F)(F)F)cc3)ccc2O[C@@H]1CN(C)Cc1ccc(C(F)(F)F)cc1	0	95*	.	114*
CCOC(=O)c1cc(C#N)c(Oc2ccc(C)cc2)nc1C(F)(F)F	0	18	.	73
C[C@H]1CN([C@@H](C)CO)C(=O)c2cc(NS(=O)(=O)c3ccc(F)cc3)ccc2O[C@H]1CN(C)Cc1ccc(Cl)c(Cl)c1	.	1	.	11
Cc1cc(O)c(Cc2c(O)cc(C)c(C=O)c2O)c(O)c1C	-2	11	-6	3
CCOC(=O)N1CC=C2C(C1)C(c1cccc(C(F)(F)F)c1)C(C#N)=C(N)C2(C#N)C#N (configuration not stated)	2	9	.	113*
C[C@H](CO)N1C[C@H](C)[C@H](CN(C)Cc2ccc(Cl)c(Cl)c2)Oc2c(NC(=O)C3CCCCC3)cccc2C1=O	.	25	.	92*
O=C(CCN1CCN(CCO)CC1)N1c2ccccc2Sc2ccc(C(F)(F)F)cc21	-1	14	5	17
COC(=O)C1=C(C)NC(C)=C(C(=O)OCCN(C)Cc2ccccc2)C1c1cccc([N+](=O)[O-])c1 (configuration not stated)	2	12	.	142*!
COc1ccc(CN2C(=O)C(O)(CC(=O)c3cccnc3)c3ccccc32)cc1OC (configuration not stated)	-6	2	8	106*
Cc1ccccc1CN1C(=O)C(O)(CC(=O)c2ccncc2)c2cc(Cl)ccc21 (configuration not stated)	-6	16	1	129*
COc1ccc(NC(=O)CN2CCOCC2)c([N+](=O)[O-])c1	2	-15	5	2
COc1cc(C(=O)Nc2cc(-c3nc4ncccc4o3)ccc2C)ccc1OCc1ccc(Cl)cc1	-1	?	-45	112*
COc1cc(C2C(C(=O)c3cccs3)C(=O)C(=O)N2Cc2ccco2)cc(OC)c1OC (configuration not stated)	1	-13	-4	-5
Cc1ccc(N=Cc2cc3ccccc3nc2Cl)cc1Cl	.	16	.	114*
C[C@@H]1CN([C@H](C)CO)C(=O)Cc2cc(NS(=O)(=O)c3ccc(F)cc3)ccc2O[C@@H]1CN(C)Cc1ccc(Cl)c(Cl)c1	5	-19	.	106*
C=C1C(=O)O[C@H]2[C@H]1[C@@H](OC(=O)C(C)CO)C[C@@]1(C)[C@H](O)CCC(=O)[C@H]21 (some centres not stated)	-3	.	-9	.
C[C@H](CO)N1C[C@H](C)[C@H](CN(C)Cc2ccc(C(F)(F)F)cc2)Oc2ccc(NC(=O)Nc3ccc(C(F)(F)F)cc3)cc2C1=O	-1	24	.	39
Cc1ccc(S(=O)(=O)Nc2ccc3c(c2)C(=O)N([C@H](C)CO)C[C@H](C)[C@H](CN(C)Cc2ccc(Cl)c(Cl)c2)OCCCC[C@@H](C)O3)cc1	6	80	.	111*
CCn1c(Sc2ncnc3c2sc2nc(C)cc(C)c23)nnc1-c1cccs1	.	-10	.	104*
C[C@H]1CN([C@@H](C)CO)C(=O)Cc2cc(NC(=O)Nc3ccccc3)ccc2O[C@H]1CN(C)Cc1ccc(-c2ccccc2)cc1	1	-17	.	-21
C=C(CO)C(=O)O[C@H]1C[C@@]23O[C@@H]2CC/C(=C/[C@H]2OC(=O)C(=C)[C@H]12)CO[C@@H]3O	-1	-11	10	103*
C[C@H]1CN([C@@H](C)CO)C(=O)c2cc(NC(=O)Cc3cn(C)c4ccccc34)ccc2O[C@@H]1CN(C)Cc1ccc(-c2ccccc2)cc1	.	18	.	60
CC(C)S(=O)(=O)c1csc(NC(=O)Nc2cc(C(F)(F)F)cc(C(F)(F)F)c2)c1Cl	0	65	.	113*
